Screen size: about 44,000 compounds; fewer than 10 were called active. Calls come from the whole dose curve; as a rule, active = well fitted inhibition curve with a large enough effect; inconclusive = small, poorly fitted or top-dose-only effect; inactive = flat fitted curve, though single readings scatter. Only a sample is shown.
Molecular target: Tumor susceptibility gene 101 protein (Homo sapiens) (UniProt Q99816)
Assay: qHTS Validation Assay for Inhibitors of HIV-1 Budding by Blocking the Interaction of PTAP/TSG101: Sytravon Library Screen; note: 0% is about no effect
Conditions: Fluorescence polarization, FITC-PTAP peptide/Tsg101, 20 min; series mostly up to 115 µM; activity change, negative = inhibition: at the top concentration
Source text: Stages of the HIV-1 replication cycle, specifically virus assembly and release, provide underexploited targets for the development of novel antiviral inhibitors. The late stages of HIV-1 replication are mediated by the Gag precursor protein, Pr55Gag. Expression of Pr55Gag is both necessary and sufficient for the production of virus-like particles from Gag-expressing cells. The Gag protein hijacks key host proteins involved in endocytic machinery of the host cell to promote endosomal processing and viral budding. The budding process requires a direct interaction between a […] (PTAP) motif in the p6 domain of Gag and the cellular endosomal sorting protein known as Tsg101. In this way, the Gag PTAP motif promotes the host cells to recruit viral particles to the plasma membrane where the new viral particles are released, effectively turning the host cells into viral factories. A fluorescence polarization assay has been developed to quantitatively measure the PTAP-Tsg101 interaction which can be used to screen for inhibitors of this interaction. This assay was run against the NCGC Sytravon Library collection. NIH Molecular Libraries Probe Production Network [MLPCN] NIH Chemical Genomics Center [NCGC] Grant: R03 MH087464-01A1 PI Name: Dr. Eric Freed, NCI
Two uL of the Tsg101 binding domain in buffer (10 mM HEPES pH 7.5; 0.15 M NaCl, 0.01% Tween 20; 3 mM EDTA;0.1 mM TCEP) was dispensed into Greiner black MB 1536-well plates (final concentration 10 uM). Then, 23 nL of compounds or DMSO were delivered to each well using a pin tool. Finally, 2 uL of a FITC-labeled peptide containing the PTAP motif (1) in the same buffer was dispensed (50 nM final concentration) and the binding was allowed to proceed for 20 min. at r.t. Fluorescent polarization was determined using FITC excitation and polarized emission filters on a Perkin Elmer Envision. Assay cut-off (positive/negative criteria): Actives defined by CRC class, <25 µM; Efficacy <60% inhibition. The total fluorescent intensity from S and P channels will be used to flag fluorescent compounds.

Tumor susceptibility gene 101 protein (Homo sapiens), sequence (Q99816 whole entry, looked up): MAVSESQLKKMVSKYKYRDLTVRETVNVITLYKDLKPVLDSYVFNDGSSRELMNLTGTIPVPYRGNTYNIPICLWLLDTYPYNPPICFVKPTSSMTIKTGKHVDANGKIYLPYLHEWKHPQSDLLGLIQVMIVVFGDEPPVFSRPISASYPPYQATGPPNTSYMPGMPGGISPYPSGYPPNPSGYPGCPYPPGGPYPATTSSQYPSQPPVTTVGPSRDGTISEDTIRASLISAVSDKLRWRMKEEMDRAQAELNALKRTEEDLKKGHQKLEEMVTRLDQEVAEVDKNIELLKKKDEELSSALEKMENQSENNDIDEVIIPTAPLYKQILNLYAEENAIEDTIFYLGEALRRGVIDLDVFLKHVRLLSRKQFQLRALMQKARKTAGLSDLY

Activity change, negative = inhibition, inactive:
COc1ccc(-c2csc(-c3c(N)c(C(=O)c4ccc(OC)c(OC)c4)n4ccccc34)n2)cc1 3.42%
Cc1ccc(C)c(N2CCN(C(c3ccccc3)c3nnc(-c4ccccc4)o3)CC2)c1 (configuration not stated) 0.0723%
Fc1ccc(-c2nn(-c3ccccc3Cl)c3c2cnc2ccccc23)cc1 2.46%
CCOc1ccccc1CNC(=O)c1ccc2c(c1)nc1n2CCC(C)C1 (configuration not stated) -0.0943%
COc1ccccc1OCC(=O)Nc1nnc2n1CCS2 -0.292%
CCOC(=O)c1c(C)oc2ccc(N(C(=O)c3ccncc3)S(=O)(=O)c3ccc(CC)cc3)cc12 1.17%
O=C(CCS(=O)(=O)c1ccccc1)N(Cc1cccnc1)c1nc2c(F)cccc2s1 -1.2%
Cn1c(=O)sc2cc(NS(=O)(=O)c3ccc(C(C)(C)C)cc3)ccc21 -5.39%
COc1ccc2c(CNCCc3ccccc3C)c(C(=O)O)n(Cc3ccccc3C)c2c1 -3.79%
Cc1cc2c(cc1C)C(c1cccc(OC(C)C)c1)CC(=O)N2 (configuration not stated) -1.3%
CCc1nn(CCCC(=O)NCc2ccccc2OC)c(=O)c2cc3occc3n12 -0.0025%
Cc1cccc(NC(=O)c2ccc(F)c(S(=O)(=O)N(C)C3CCCCC3)c2)c1 0.693%
COc1ccc(CCNC(=O)c2ccc3c(c2)nc(C)n3-c2ccc(Br)cc2)cc1OC 0.65%
CCCCn1cc(S(=O)(=O)c2ccc(OCC)cc2)c(=O)c2cc(OC)c(OC)cc21 -6.12%
COc1ccccc1CNc1nc2ccc(Cl)cc2n2cnnc12 -1.28%
Cc1ccccc1CNC(=O)CCc1cn(Cc2ccccc2C)c2ccccc12 10.9%
COc1ccccc1-n1c(-c2ccc(C)cc2)cn2c3c(=O)n(C)c(=O)n(C)c3nc12 -1.18%
CCOC(=O)C1CCCN(C(=O)c2ccc(-n3ccc4ccccc43)s2)C1 (configuration not stated) -0.557%
Cc1cc(C)cc(NC(=O)c2cnc3sc(N4CCCC4)nn3c2=O)c1 -0.768%
COc1cc(NC(=O)CSc2nc3nc(C)c(Cc4ccc(C)cc4)c(C)n3n2)cc(OC)c1OC -13.3%
Cc1oc(C)c2c(=O)cc(-c3ccc4c(c3)OCO4)cc(OC(=O)c3ccc(Cl)cc3)c12 -2.11%
COc1cccc(N=C2SC(C(=O)Nc3cccc(Cl)c3)CC(=O)N2C)c1 (configuration not stated) -1.5%
Cc1ccccc1-c1nc2scc(CCNC(=O)C(=O)Nc3ccc(F)cc3F)n2n1 -0.431%
O=C(CSCc1cnn(-c2ccccc2)c1-n1cccc1)NCc1ccc(Cl)cc1 -1.64%
CCN(CC)S(=O)(=O)c1ccc(C(=O)N=c2sc3cccc(OC)c3n2C)cc1 2.51%
CC(=O)Nc1ccc(NC(=O)c2cc3sccc3n2Cc2ccc(F)cc2)cc1 -6.8%
CC(C)Cn1c(C2CC(=O)N(c3ccccc3Cl)C2)nc2ccccc21 (configuration not stated) 1.31%
CC1=C(C(=O)OCC2CCCCC2)C(c2c(F)cccc2Cl)CC(=O)N1 (configuration not stated) -0.961%
COc1cc(Cl)c(C)cc1NC(=O)CCc1nc2cccnc2n1Cc1cccs1 -0.925%
COc1ccc(-c2nc(Cn3c(=O)cc(C)c4c(C)nn(-c5ccccc5)c43)c(C)o2)cc1OC 1.24%
CCC(=O)N1CCc2cc(Br)cc(S(=O)(=O)Nc3ccc(C)cc3C)c21 -1.22%
CC(C)c1ccc(S(=O)(=O)Nc2ccc(O)c(Sc3nc4ccccc4s3)c2)cc1 -8.58%
Cc1ccc(-c2nn3c(=O)cc(CN4CCN(S(=O)(=O)c5ccc(Cl)cc5)CC4)nc3s2)cc1 -1.06%
NS(=O)(=O)c1ccc(NC(=O)COc2ccc(S(=O)(=O)NC3CCCCC3)cc2)cc1 -1.5%
Cc1ccc(NC(=O)Cc2ccc(NC(=O)N3CCCCc4ccccc43)cc2)cc1 0.025%
CC1CCC(N2CC(=O)N(CCC3=CCCCC3)C(c3ccc(F)cc3)C2=O)CC1 (configuration not stated) -9.66%
CCOc1ccccc1CNC(=O)c1ccc(-n2c(C)cc3c2CCC(C)C3)cc1 (configuration not stated) 1.74%
O=S(=O)(c1ccc(Br)cc1)c1nnn2c1nc(NC1CCCCCC1)c1sccc12 -3.9%
Cc1oc(-c2ccccc2)nc1Cn1c(SCc2cccc(C(F)(F)F)c2)nc2cccnc21 0.507%
CCCCOC(=O)/C(C#N)=C/c1ccc(-c2cccc(C(F)(F)F)c2)o1 8.04%
CCOc1ccccc1C(=O)Nc1ccc(S(=O)(=O)N2CCCCC2c2cccnc2)cc1 (configuration not stated) 1.42%
CN(Cc1ccccc1)c1ncnc2onc(-c3ccc(F)cc3)c12 -1.11%
Cc1cccc(C(C)C)c1NC(=O)C(NS(=O)(=O)c1cccc2nsnc12)c1ccccc1 (configuration not stated) -0.333%
Cc1cccc(Cc2c(C)nc3nc(SCc4ccccc4Cl)nn3c2C)c1 0.0529%
Cc1ccc(/C=C(\C#N)C(=O)Nc2cc(C)ccc2C)cc1 -0.172%
COc1ccc(Cn2c(=O)n(-c3ccccc3C)c(=O)c3c4c(sc32)CN(C(C)=O)CC4)cc1 -0.737%
CCOC(=O)c1cc2c(=O)n3ccccc3nc2n(CC2CCCO2)c1=NC(=O)c1ccccc1F (configuration not stated) 0.0852%
